In PubChem BioAssay (NCI):
Compounds without any hit were thinned out: in the full panel of roughly 83,000, 20% have a hit.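 Interpretation: 100, growth as untreated; towards 0, rising growth inhibition; 0, no net growth; 0 to -100, cell death. Compounds scoring below 10 were considered active.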 A number with no mark means an inactive call. Active and inactive are the calls of the source.

tested on: NCI-H322M lung; assay: NCI-60 one-dose screen, 48 h (100 = growth as untreated, 0 = no growth, -100 = all killed); settings: 10 µM unless noted

Structure (SMILES) | growth [%]
CC[C@H](C)[C@H](N)C(=O)O | 96.9
COc1ccc2c(c1)sc1nc(-c3ccccc3)c(-c3cccc4ccccc34)n12 | 57.9
Cc1ccc(C)c(NC(=O)c2sc3c(=O)[nH]cnc3c2C)c1 | 103
Cc1ccncc1NC=O | 102
COc1ccc(/C(C)=N/NC(=O)CSc2nc3ccccc3c(=O)n2CCc2ccc(S(N)(=O)=O)cc2)cc1 | 32.3
COC(=O)OC1C(O[C@H]2C[C@H]3[C@@H]4CC=C5C[C@@H](O)CC[C@]5(C)[C@H]4CC[C@]3(C)[C@H]2[C@H](C)C(=O)CCC(C)C)OCC(O)C1OC1OCC(O)C(O)C1OC(=O)c1ccc(OC)cc1 (stereo partly drawn) | 45.2
O=C1CCCN1C1CCN2CCCc3cccc1c32 (stereo not drawn) | 114
CC1OC(n2c3ccccc3c3c4c(c5c6ccccc6[nH]c5c32)C(=O)N(CCN[C@H]2CCC[C@@H]2N)C4=O)CC(O)C1O (stereo partly drawn) | 54.2
COc1ccc2[nH]cc(C3(c4c[nH]c5ccc(OC)cc45)C(=O)Nc4ccc(F)cc43)c2c1 | 98.1
c1cc2c(cc1-c1cnc3nonc3n1)OCO2 | 103
Nc1c(C(=O)Nc2cccc(Cl)c2)sc2nc3c(cc12)C(=O)CCC3 | 71.8
O=C(Nc1ccc(Br)cc1)c1ccc(Cl)c(Cl)c1 | 42.3
O=C(CSc1nc2c(n1Nc1ccccc1)-c1ccccc1SC2)Nc1nccs1 | 99.7
COc1ccc(-c2nc3c(c(-c4ccc(Cl)cc4)nn3-c3ccccc3)c(-c3ccc(O)cc3)c2C#N)cc1 | 75.5
c1csc(-c2cnc3nonc3n2)c1 | 90.4
CC1(C)CC(=O)c2cc3c(N)c(C(=O)Nc4ccc(Cl)cc4)sc3nc2C1 | 114
CN1C(=O)C(C(=O)/C=C/c2ccccc2C(=O)O)C(=O)N(C)C1=O | 99.1
CC(NC(=O)c1ccccc1)C(=O)Nc1ccccc1 (stereo not drawn) | 127
CN1CCC2(CC1)N=C(SCC(=O)Nc1cnc3ccccc3c1)C(c1ccc(Br)cc1)=N2 | 50.8
CSc1nc(N)c2[nH]c(-c3cc4ccccc4[nH]c3=O)nc2n1 | 67

Structure (SMILES) | growth [%]
C=CC(=O)N1CN(C(=O)C=C)CN(C(=O)C=C)C1 | 108
CC(C)(C)[Si](C)(C)OC1[C@@H](O[Si](C)(C)C(C)(C)C)[C@@H](CNC(=O)NC(=O)NC(=O)CCl)O[C@H]1n1cnc2c(NC(=O)Nc3ccccc3)ncnc21 (stereo partly drawn) | 103
CCCCCCCC/C=C/CCCCCCCC1=NC(C)(C)CN1c1ccccc1 | 116
CCCCCCCCN(CCCCCCCC)C(=O)CCl | 108
COc1cc(OC)c(Cl)cc1N | 110
CNC(=O)c1c(NC(=O)c2ccc(C(C)C)cc2)sc2c1CCC(=O)C2 | 17.6
COc1nccc2c(Sc3ccccc3)nc(N)nc12 | 110
Nc1c(C(=O)Nc2ccccc2)sc2nc3c(cc12)C(=O)CCC3 | 67.1
CCC(=O)NC1=C(Cl)C(=O)C(NC(=O)CC)=C(Cl)C1=O | 107
CCCCCCCCCCCCC1CCC(=O)O1 (stereo not drawn) | 74.6
CCN1C(=O)N(CC)C2C1NC(=O)N2/N=C/C=C/c1ccccc1 (stereo not drawn) | 63.8
CN(C)CCCN1c2ccccc2CCc2ccccc21 | 108
CC(CN1CCN(CC(C)Nc2ccnc3cc(Cl)ccc23)CC1)Nc1ccnc2cc(Cl)ccc12 (stereo not drawn) | 20.7
S=C(S)Oc1cccc2cccnc12 | 95.2
CCn1c(Cc2ccccc2Nc2c(Cl)cccc2Cl)nnc1SCC(=O)Nc1cccc(OC)c1 | 79.4
CCc1onc(-c2ccc(OC)cc2)c1-c1ccccc1OCCN(CC)CC | 76.6
COc1ccc(-c2cc(-c3ccc(OC)cc3)c3sc(=O)[nH]c3n2)cc1 | 82.3
COc1ccc2nc3ccccc3c(NCc3ccc(C)cc3)c2c1 | 30.3
CS(=O)(=O)c1ccc(C(=O)Nc2ccc(Cl)c(-c3ccccn3)c2)c(Cl)c1 | 52

tested on: HOP-62 NSCLC; assay: as above; settings: 10 µM unless noted

Structure (SMILES) | growth
CC[C@H](C)[C@H](N)C(=O)O | 102%
COc1ccc2c(c1)sc1nc(-c3ccccc3)c(-c3cccc4ccccc34)n12 | 64.4%
Cc1ccc(C)c(NC(=O)c2sc3c(=O)[nH]cnc3c2C)c1 | 80.8%
Cc1ccncc1NC=O | 109%
COc1ccc(/C(C)=N/NC(=O)CSc2nc3ccccc3c(=O)n2CCc2ccc(S(N)(=O)=O)cc2)cc1 | -0.117% (active)
COC(=O)OC1C(O[C@H]2C[C@H]3[C@@H]4CC=C5C[C@@H](O)CC[C@]5(C)[C@H]4CC[C@]3(C)[C@H]2[C@H](C)C(=O)CCC(C)C)OCC(O)C1OC1OCC(O)C(O)C1OC(=O)c1ccc(OC)cc1 (stereo partly drawn) | -26.5% (active)
O=C1CCCN1C1CCN2CCCc3cccc1c32 (stereo not drawn) | 97%
CC1OC(n2c3ccccc3c3c4c(c5c6ccccc6[nH]c5c32)C(=O)N(CCN[C@H]2CCC[C@@H]2N)C4=O)CC(O)C1O (stereo partly drawn) | 30.2%
COc1ccc2[nH]cc(C3(c4c[nH]c5ccc(OC)cc45)C(=O)Nc4ccc(F)cc43)c2c1 | 83.3%
c1cc2c(cc1-c1cnc3nonc3n1)OCO2 | 83.5%
Nc1c(C(=O)Nc2cccc(Cl)c2)sc2nc3c(cc12)C(=O)CCC3 | 47%
O=C(Nc1ccc(Br)cc1)c1ccc(Cl)c(Cl)c1 | 98.3%
O=C(CSc1nc2c(n1Nc1ccccc1)-c1ccccc1SC2)Nc1nccs1 | 101%
COc1ccc(-c2nc3c(c(-c4ccc(Cl)cc4)nn3-c3ccccc3)c(-c3ccc(O)cc3)c2C#N)cc1 | 57.5%
c1csc(-c2cnc3nonc3n2)c1 | 87.9%
CC1(C)CC(=O)c2cc3c(N)c(C(=O)Nc4ccc(Cl)cc4)sc3nc2C1 | 108%
CN1C(=O)C(C(=O)/C=C/c2ccccc2C(=O)O)C(=O)N(C)C1=O | 91.3%
CC(NC(=O)c1ccccc1)C(=O)Nc1ccccc1 (stereo not drawn) | 103%
CN1CCC2(CC1)N=C(SCC(=O)Nc1cnc3ccccc3c1)C(c1ccc(Br)cc1)=N2 | 38.9%
CSc1nc(N)c2[nH]c(-c3cc4ccccc4[nH]c3=O)nc2n1 | 115%

Structure (SMILES) | growth
C=CC(=O)N1CN(C(=O)C=C)CN(C(=O)C=C)C1 | 88.3%
CC(C)(C)[Si](C)(C)OC1[C@@H](O[Si](C)(C)C(C)(C)C)[C@@H](CNC(=O)NC(=O)NC(=O)CCl)O[C@H]1n1cnc2c(NC(=O)Nc3ccccc3)ncnc21 (stereo partly drawn) | 36.7%
CCCCCCCC/C=C/CCCCCCCC1=NC(C)(C)CN1c1ccccc1 | 100%
CCCCCCCCN(CCCCCCCC)C(=O)CCl | 113%
COc1cc(OC)c(Cl)cc1N | 104%
CNC(=O)c1c(NC(=O)c2ccc(C(C)C)cc2)sc2c1CCC(=O)C2 | 12%
COc1nccc2c(Sc3ccccc3)nc(N)nc12 | 113%
Nc1c(C(=O)Nc2ccccc2)sc2nc3c(cc12)C(=O)CCC3 | 39.9%
CCC(=O)NC1=C(Cl)C(=O)C(NC(=O)CC)=C(Cl)C1=O | 111%
CCCCCCCCCCCCC1CCC(=O)O1 (stereo not drawn) | 91.8%
CCN1C(=O)N(CC)C2C1NC(=O)N2/N=C/C=C/c1ccccc1 (stereo not drawn) | 41.3%
CN(C)CCCN1c2ccccc2CCc2ccccc21 | 82.2%
CC(CN1CCN(CC(C)Nc2ccnc3cc(Cl)ccc23)CC1)Nc1ccnc2cc(Cl)ccc12 (stereo not drawn) | -18.4% (active)
S=C(S)Oc1cccc2cccnc12 | 110%
CCn1c(Cc2ccccc2Nc2c(Cl)cccc2Cl)nnc1SCC(=O)Nc1cccc(OC)c1 | 94.2%
CCc1onc(-c2ccc(OC)cc2)c1-c1ccccc1OCCN(CC)CC | 90.4%
COc1ccc(-c2cc(-c3ccc(OC)cc3)c3sc(=O)[nH]c3n2)cc1 | 70.5%
COc1ccc2nc3ccccc3c(NCc3ccc(C)cc3)c2c1 | 39%
CS(=O)(=O)c1ccc(C(=O)Nc2ccc(Cl)c(-c3ccccn3)c2)c(Cl)c1 | 36%
